The structures appear in SMILES notation. Values without a mark were called inactive. Where a call stands in place of a potency, no number is given. The source made the active and inactive calls. The call rests on the fitted dose curve; in most records, active means well fitted activation curve with a large enough effect in the repeat runs; inconclusive means weak or mixed curves; inactive means flat fitted curve, though single readings scatter.

The target of the assay is KiSS-1 receptor (Homo sapiens) (UniProt Q969F8). Kind of assay: Human kisspeptin (KISS1R) small molecule agonists, calcium flux assay in KISS1R-HEK293 cells (AID 1920064). The settings on record: KISS1R-HEK293, calcium flux fluorescence, agonist; series mostly up to 76.8 µM. The source says: National Center for Advancing Translational Sciences [NCATS]
Chain of KiSS-1 receptor (Homo sapiens) (Q969F8 whole entry, looked up): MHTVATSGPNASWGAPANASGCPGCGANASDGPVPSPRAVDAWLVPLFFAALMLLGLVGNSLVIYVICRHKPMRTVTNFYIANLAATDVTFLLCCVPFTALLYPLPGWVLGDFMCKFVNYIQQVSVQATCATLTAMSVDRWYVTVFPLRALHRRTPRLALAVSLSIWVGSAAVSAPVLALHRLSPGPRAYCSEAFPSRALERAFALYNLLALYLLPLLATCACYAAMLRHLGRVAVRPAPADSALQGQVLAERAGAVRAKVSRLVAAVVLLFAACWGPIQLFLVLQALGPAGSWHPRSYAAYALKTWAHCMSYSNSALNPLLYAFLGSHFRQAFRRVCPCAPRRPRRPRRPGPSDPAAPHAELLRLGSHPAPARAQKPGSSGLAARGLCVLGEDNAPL
Division of Preclinical Innovation [DPI]
U.S. Environmental Protection Agency [EPA]
National Institutes of Environmental Health Sciences [NIEHS]
National Toxicology Program [NTP]
U.S. Food and Drug Administration [FDA]
Kisspeptin and its receptor KISS1R play key roles in mammalian reproduction due to their involvement in the onset of puberty and control of the hypothalamic-pituitary-gonadal axis such as regulates GnRH release from the hypothalamus. The kisspeptin/KISS1R system also plays a direct role in peripheral organs (including the ovary, testis, uterus, and placenta) and is implicated in reproductive diseases such as miscarriage and polycystic ovary syndrome (PCOS). Abnormal KISS1R activity is associated with abnormal puberty, infertility, endometriosis, and hormone-dependent tumors. The KISS1 receptor (KISS1R, also called GPR54), a G-protein-coupled receptor (GPCR), acts (through phospholipase C) to increase intracellular inositol trisphosphate and then release intracellular calcium stores. Cell-based KISS1R-HEK293 assay is using HEK293 cells that have been genetically engineered to express the human KISS1R, which activity can be measured by calcium signaling. A compound/drug can activate (agonist) KISS1R that can be monitored by levels of intracellular calcium.
KISS1R-HEK293 cells developed by Codex Corp contain human KISS1R gene, which was stably integrated into HEK 293 cells. The compound activation can be detected by fluorescence intensity via calcium flux assay. This cell line has been used to screen the Tox21 10K compound library to identify agonists of KISS1R.
KISS1R-Hek293 cells were dispensed at 1500 cells/4uL/well in 1536-well black wall/clear bottom plates using a multidrop dispenser. After the assay plates were incubated at a 37 C/5% CO2 incubator for 18 hours, 4 microL of Calcium Dye Solution was added to each well. The plates were incubated at 37 C for 1 hour. And then 23 nL of compounds dissolved in DMSO, positive controls, or DMSO only was transferred to the assay plate by a pin tool station. The fluorescence intensity in the plates was measured using FDSS 7000EX kinetic plate reader with a filter set of Ex/Em=480/540 for 3 min at 1 sec intervals. Each test compound was measured at 15 concentrations and in triplicates.
On the technique in general: Calcium flux is commonly read through the fluorescence of an indicator in the cells.
As to `CO[Si](C)(OC)OC`, the Potency entry was “inactive”.
Consider `c1cc(CCCc2ccncc2)ccn1`, for which the Potency result was “inactive”.
The same measure, in the same setting: for `CN(C)c1ccc(SC#N)cc1` the value was “inactive”; for `CC(C)(C)C(=O)CCc1ccc(Cl)cc1`, “inactive”.
Same read-out and setting: the same measure for `O=C(Oc1ccccc1)c1ccc2ccccc2c1O`: “inactive”; for `COC(=O)Nc1nc2ccc(C(=O)C3CC3)cc2[nH]1`: “inactive”.
Same read-out and setting: for `CC(C)=CCCC(C)CCOC=O` (stereo not given) the value was “inactive”.
On to `O=C1NC(=O)c2cc([N+](=O)[O-])ccc21`, for which the Potency result was “inactive”.
As to `CC(C)OC(=O)c1cc(C(=O)OC(C)C)cc([N+](=O)[O-])c1`, the Potency result is “inactive”.
Same read-out and setting: the same measure for `CCCN(CCc1cccs1)[C@H]1CCc2c(O)cccc2C1`: “inactive”.
`CC(C)(C)CC(C)(C)N`: the Potency result is “inactive”.
On the same count and under the same terms, for `CCCCO` the value was “inactive”.
`CCC(C)[O-].CCC(C)[O-].CCOC(=O)/C=C(/C)[O-].[Al+3]`: the Potency result was “inactive”.
Consider `O=C(O)CN(CCN(CC(=O)O)CC(=O)O)CC(=O)O`, for which the activation was -1.01% [at 2.72 µM].
In the case of `CCCC(=O)O[C@]1(C(=O)CO)CC[C@H]2[C@@H]3CCC4=CC(=O)CC[C@]4(C)[C@H]3[C@@H](O)C[C@@]21C`, the Potency result is “inactive”.
Turning to `Cc1cc(O)c2ccccc2c1O`, the Potency result is “inactive”.
On the same count and under the same terms, the same measure for `CC(C)=CCC[C@](C)(O)[C@@H]1CC=C(C)CC1`: “inactive”; for `c1cc(C(c2ccc(OCC3CO3)cc2)c2ccc(OCC3CO3)cc2)ccc1OCC1CO1` (stereo not given): “inactive”.
Still for that read-out and setting: the same measure for `CC(C)COC(=O)c1ccc(O)cc1`: “inactive”.
Same read-out and setting: the same measure for `O=C(O)CO`: “inactive”; for `O=C(NCc1ncc(C(F)(F)F)cc1Cl)c1c(Cl)cccc1Cl`: “inactive”; for `O=C(Nc1cccc(Cl)c1)OCC#CCCl`: “inactive”.
For `Cc1cccc2c1cc1ccc3cccc4ccc2c1c34`, the Potency result is “inactive”.
Consider `CC[C@H](C)C(=O)O[C@H]1C[C@H](O)C=C2C=C[C@H](C)[C@H](CC[C@@H](O)C[C@@H](O)CC(=O)O)[C@H]21`, for which the Potency result was “inactive”.
The same measure, in the same setting: for `CC(Cc1cccc(C(F)(F)F)c1)NCCOC(=O)c1ccccc1` (stereo not given) the value was “inactive”; for `Cn1c(N)nc2nc[nH]c2c1=O`, “inactive”; for `CN(C)C(=O)C(CCN1CCC(O)(c2ccc(Cl)cc2)CC1)(c1ccccc1)c1ccccc1`, “inactive”.
Turning to `Cc1ccccc1N=C(N)Nc1ccccc1C`, the Potency result is “inactive”.
On the same count and under the same terms, for `CN(C)CCCN1c2ccccc2CCc2ccccc21` the value was “inactive”; for `C/C(CC(C)C)=N\O`, “inactive”.
Take `c1ccc2c(c1)-c1ccc3ccc4cccc5cc-2c1c3c45`: the Potency entry was “inactive”.
On the same count and under the same terms, for `Fc1ccccc1[C@@H](F)COC1CCC(Nc2ncnc3[nH]ncc23)CC1` (stereo not given in full) the value was “inactive”; for `CC/C(=C(\c1ccc(O)cc1)c1ccc(OCCN(C)C)cc1)c1ccccc1`, “inactive”.
Same read-out and setting: for `CC1(C)[C@@H](OC(=O)CCC(=O)O)CC[C@]2(C)[C@H]3C(=O)C=C4[C@@H]5C[C@@](C)(C(=O)O)CC[C@]5(C)CC[C@@]4(C)[C@]3(C)CC[C@@H]12` the value was “inactive”; for `CC(=O)SCC(CC(=O)c1ccc(C)cc1)C(=O)O` (stereo not given), “inactive”; for `OCCCCCO`, “inactive”.
Regarding `C=C1CC[C@H]2C[C@@H]1C2(C)C`, the Potency result is “inactive”.
On the same count and under the same terms, the same measure for `CC(=O)OCC(=O)[C@H]1CC[C@H]2[C@@H]3CCC4=CC(=O)CC[C@]4(C)[C@H]3CC[C@]12C`: “inactive”.
For the compound `O=[N+]([O-])c1cc(N(CCO)CCO)ccc1NCCO`, the Potency entry was “inactive”.
Still for that read-out and setting: for `CN(C)[C@@H](CCOc1cccc2ccccc12)c1ccccc1` the value was “inactive”.

The values are drawn from PubChem BioAssay (Tox21).
